# Assay outcomes deposited in PubChem BioAssay by The Scripps Research Institute Molecular Screening Center.
# hcDAF12 agonist: activators of H. contortus DAF-12 nuclear receptor. HEK293 hcDAF-12 lit1-tk-luc reporter, luminescence; 0% DMSO, 100% Δ7-dafachronic acid. activation, % at 6.8 µM. 1.4% of 370,000 active;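 active = activation above the mean of all tested compounds plus 3 SD, cut at about 5.5% in these data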
# DAX1 inh-1: DAX1 (NR0B1) inhibition, primary screen; HEK293T StAR-luciferase reporter, SF-1/DAX-1 repression relief; inhibition, % at 6.8 µM; 1.1% of 370,000 active;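 active = inhibition above the mean over all tested compounds plus 3 SD, cut at about 3.6% in these data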;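 also: higher inhibition means more luminescence from relief of DAX-1 repression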
# hgDAF12 agonist: activates the H. glycines DAF-12 receptor ligand-binding domain. HEK293 GAL4-hgDAF12 UAS-luciferase reporter, agonist luminescence; normalized to butyrate control. activation, % at 6.8 µM. 1.8% of 370,000 active. AID 687014;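 active = activation above a cutoff set at the mean of all screened compounds plus 3 SD, cut at about 10% in these data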
# DAX1 inh-2: NR0B1 (DAX1) inhibition; P51843; AID 504766; HEK293 Gal4-DAX1 luciferase reporter, luminescence; 0.99% of 340,000 active; inhibition, % at 6.75 µM;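 active = inhibition above the mean over all tested compounds plus 3 SD, cut at about 4.2% in these data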;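 also: inhibition shows as a rise in luminescence from relieved DAX1 repression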
# Target sequence (P51843 207-470 limits assumed): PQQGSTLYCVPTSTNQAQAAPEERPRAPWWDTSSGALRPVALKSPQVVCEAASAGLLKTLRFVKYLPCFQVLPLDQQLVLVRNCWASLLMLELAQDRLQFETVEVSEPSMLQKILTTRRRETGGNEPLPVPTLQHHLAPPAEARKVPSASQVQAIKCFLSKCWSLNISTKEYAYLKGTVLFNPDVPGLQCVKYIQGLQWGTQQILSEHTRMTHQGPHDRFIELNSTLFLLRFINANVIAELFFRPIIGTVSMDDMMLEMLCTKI
# ssDAF12 agonist: activates DAF-12 receptor from parasite S. stercoralis; HEK293 ssDAF-12/GRIP1 lit1-tk-luc reporter, luminescence; % of 3 µM dafachronic acid response; 1% of 370,000 active; AID 652126; activation, % at 6.8 µM;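 active = activation above the mean over all tested compounds plus 3 SD, cut at about 0.9% in these data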
# A number is an active result; n = inactive; x = no result given; ! = not confirmed by another sample. A selection: hits, their analogues and other compounds. The true share with any hit is near 4.1%.
SMILES,hcDAF12 agonist,DAX1 inh-1,hgDAF12 agonist,DAX1 inh-2,ssDAF12 agonist
CC1Cc2ccccc2N1C(=O)c1ccc(Br)o1 (stereo not given),n,n,n,n,n
Cc1ccc(/C(N)=N/OC(=O)c2ccc(Cl)cc2Cl)cc1,n,n,n,4.7,n
Cc1cccc(C(=O)Nc2ccc3c(c2)nc(C)n3C)c1,n,n,n,n,n
Nn1c(SCC(=O)N2CCOCC2)nnc1-c1n[nH]c2c1CCC2,n,n,n,x,n
CC1CCC/C(=N/NC(=O)c2ccccc2-n2cccc2)C1 (stereo not given),6.1,n,n,n,n
CCOC(=O)C1(C(=O)OCC)COC(=O)C1CN1Cc2cc3ccccc3nc2C1 (stereo not given),n,n,n,n,1.0
COC(=O)[C@]12C[C@H](CC(=O)N3CCSCC3)C(=O)N(CCc3ccc(OC)c(OC)c3)C1=C[C@H](C1CCCC1)O[C@@H]2C,n,n,n,x,n
Cc1occc1-c1nnc(SCC(=O)N2CCCCC2C)o1 (stereo not given),n,n,n,n,n
COc1ccc(C(CNC(=O)c2cccc(Br)c2)N2CCCC2)cc1 (stereo not given),n,n,n,n,n
Cc1cccc(C)c1NC(=O)C(CCc1ccccc1)N1CCN(CCN(C)C)CC1 (stereo not given),n,n,n,x,n
CCOc1ccc2nc(N3CCC(C(=O)NCCCN4CCOCC4)CC3)sc2c1,n,n,12,n,n
COC(=O)[C@]12C[C@H](CC(=O)NCC3CCCCC3)C(=O)N(CCC3=CCCCC3)C1=C[C@H](C(C)C)O[C@@H]2C1CC1,n,n,n,x,n
NC(=O)CCCn1c(C(=O)c2ccc(Cl)cc2)c2ccc(C(F)(F)F)cc2[n+]1[O-],n,n,n,n,1.2
O=C(Nc1cc(S(=O)(=O)N2CCOCC2)ccc1N1CCOCC1)c1cn2ccccc2n1,n,n,n,n,n
Cc1ccc2c(c1)NC(=O)C(CC(=O)NCCN(CC(C)C)CC(C)C)O2 (stereo not given),n,n,n,5.7,n
O=C(O)CNC(=O)/C(=C\c1ccc2c(c1)OCO2)NC(=O)c1ccc(Br)cc1,n,n,n,x,n
S=C(c1ccc(-c2ccc(Br)cc2)o1)N1CCCCC1,n,n,n,n,n
Cn1cccc1-c1nc2ccc([N+](=O)[O-])cc2[nH]1,n,n,11,n,n
Cc1cc(NCc2ccccn2)n2ncc(-c3ccc(Cl)cc3)c2n1,n,n,n,x,n
COc1ccc(C(=O)N[C@H](C(=O)Nc2nc3ccccc3[nH]2)C(C)C)cc1,n,n,13,n,n
C/C(=N\Nc1ccc(Cl)cc1)c1ccncc1,n,n,n,n,n
O=C(NCc1ccc(F)cc1)c1cc2ccccn2n1,n,n,n,n,n
CCOC(=O)c1cc(-c2csc(Nc3ccccc3Cl)n2)on1,n,n,n,n,1.5
COc1ccc(C2CC(=O)C(c3ccccc3C)=CN2Cc2ccccc2)cc1 (stereo not given),n,n,n,x,n
S=c1[nH]nc(-c2n[nH]c3c2CCC3)n1N=Cc1ccc(OCc2ccccc2)cc1,n,n,n,x,n
SMILES,hcDAF12 agonist,DAX1 inh-1,hgDAF12 agonist,DAX1 inh-2,ssDAF12 agonist
COC(=O)Nc1nc2ccc(SC(C)C)cc2[nH]1,n,n,n,n,n
COCCn1c(SCC(=O)Nc2ccc(C)cc2C)nc2c(oc3ccccc32)c1=O,n,n,n,n,0.9
CCCCNC(=O)C1(C(=O)c2ccc(OC)cc2)CC(C(=O)OCC)=NO1 (stereo not given),n,n,n,x,n
CC(C)c1nnc(NC(=O)C2CCCO2)s1 (stereo not given),n,n,n,n,n
Cc1ccc(Nc2ncc3c(n2)CC(C)(C)CC3=O)cc1,n,n,13,6.0,n
COC(=O)c1cccc(NC(=O)Nc2ccccc2OC)c1,n,n,n,6.5,n
O=[N+]([O-])c1cnn(-c2nc(-c3cccs3)cc(C(F)(F)F)n2)c1,n,n,n,4.7,n
N/C(=N\OC(=O)c1ccc2c(c1)OCO2)c1ccc(Cl)cc1,n,n,n,n,n
Cc1ccc(NC(=O)c2ccc(OC(=O)COc3ccc(Cl)c(C)c3)cc2)cc1,n,n,13,n,n
FC(F)(F)c1cccc(-c2cc3nc(NCCOc4ccccc4)ccn3n2)c1,n,n,12,x,n
C=CCN1C(=O)[C@@H](CC(=O)NCCCC)[C@]2(C(=O)OC)CCCCC=C12,n,n,n,x,n
CCOc1ccc(C(=O)Nc2cc(C)ccn2)cc1,n,3.6,n,n,n
N#Cc1c(N)[nH]c(C(=O)c2ccccc2)c1-c1ccc(Br)cc1,n,n,n,x,n
Cc1c(C(=O)NC2CCCc3ccccc32)oc2ccc(S(=O)(=O)N3CCCC3)cc12 (stereo not given),n,n,n,n,n
COc1cc2c(c(OC)c1OC)-c1ccc(SC)c(=O)cc1C(NC(=O)C(F)(F)F)CC2 (stereo not given),n,3.7,n,n,n
O=C1N(CCCO)CCC12CCC(c1ccccc1)CC2 (stereo not given),n,n,n,x,n
COc1ccc(NC(C)=O)cc1S(=O)(=O)Nc1ccc(C(=O)N2CCCC2)cc1,n,n,n,4.4,n
COc1ccc2nc(NC(=O)c3ccccc3[N+](=O)[O-])sc2c1,n,n,n,4.4,n
CC(C)[C@H](NC(=O)Cc1ccccc1)C(=O)OCc1cc(=O)n2c(n1)sc1ccccc12,n,n,n,n,1.1
O=C(Nc1ccccn1)c1ccc([N+](=O)[O-])cc1Cl,n,n,n,n,n
COc1cccc(C(=O)N/N=C(/CCC(=O)O)c2ccccc2)c1,n,n,12,n,n
CC(NCc1ccco1)C(=O)N1CCN(c2cccc(C(F)(F)F)c2)CC1 (stereo not given),n,n,n,x,n
O=C1NC[C@@H](CCCCN2C[C@H](Cc3ccccc3)N(CCc3ccccc3)C(=O)C2=O)N(Cc2ccccc2)C1=O,n,n,n,x,n
Cc1ccc(OCc2nnc(N)s2)cc1,n,n,10.6,n,n
Clc1nc2c(-c3ccccc3)nnn2c2ccccc12,n,n,n,n,n
SMILES,hcDAF12 agonist,DAX1 inh-1,hgDAF12 agonist,DAX1 inh-2,ssDAF12 agonist
FC(F)(F)c1ccccc1Cc1c(-c2cccc(Br)c2)nc2c3ccccc3ccn12,5.8,n,n,x,1.4
Cc1nc2nc(-c3cccs3)cn2nc1C,n,n,n,n,n
O=C(Nc1ccc(CN2CCOCC2)cc1)c1cc2ccccc2o1,n,3.6,n,n,n
O=C(NC1=NCCS1)c1ccccc1Cl,n,n,n,n,n
C=CCOC(=O)C1=C(C)NC(SCC(=O)NC(=O)OCC)=C(C#N)C1c1cccnc1 (stereo not given),n,n,n,5.3!,n
O=C(NCC1CC1)c1ccc2c3n(nc2c1)-c1ccc(Cl)cc1CO3,n,n,11.8,n,n
COc1cc2c(cc1OC)[C@@H](NC(=O)c1ccncc1)[C@H](C)[C@H]2c1ccccc1,n,n,n,x,n
Cc1cccc(N2CCN(CC(O)COc3ccc(Cl)cc3)CC2)c1 (stereo not given),n,n,n,n,n
Cc1ccc(S(=O)(=O)N2CCN(C(=O)Cn3c(=O)oc4ccccc43)CC2)cc1,n,n,n,n,1.0
N#CCSc1nnc2sc3ccccc3n12,n,n,n,n,n
Cc1cc(/C=C(\C#N)C(=O)O)c(C)n1C1CC1,n,n,n,n,n
